PubChem BioAssay (EPA / NIEHS)
Active and inactive are the calls of the source. How the source made its calls: active means hit-call score of the fitted dose curve at least 0.9, where 1 is the maximum; inactive means score below 0.9.

How the values were obtained:
[1] = ATG_E_Box_CIS: Attagene CIS-FACTORIAL HepG2 Assay for human Enhancer Box (E-box) (AID 2282936); conditions: HepG2 E-box cis-reporter transcription, actives raise or lower the signal
Procedure, shortened: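 Endogenous transcription factor activity was sensed in human HepG2 liver cells through transfected cis-promoter reporter units. After 24 h of dosing, total RNA was reverse-transcribed and reporter cDNA resolved by capillary electrophoresis.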

[2] = ATG_M_61_CIS: Attagene CIS-FACTORIAL HepG2 Assay for M61 Transcription Factor (Internal Marker) (AID 2282937); conditions: HepG2 Attagene CIS-FACTORIAL M61 internal marker reporter; actives raise or lower the signal
Procedure, shortened: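 This endpoint serves as an internal background control within a multiplexed HepG2 cis-reporter panel. Cells are exposed for 24 h; reporter mRNA is amplified, fluorescently labelled and sized by capillary electrophoresis, with DMSO as negative control.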

[3] = ATG_EGR_CIS: Attagene CIS-FACTORIAL HepG2 Assay for human Early Growth Response 1 (EGR1) (AID 2282938); conditions: HepG2 Attagene CIS-FACTORIAL EGR reporter mRNA; actives raise or lower the signal
Procedure, shortened: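 HepG2, transient MRTU transfection (cis promoters), 24 h compound. RNA → RT (oligo-dT) → PCR → 6-FAM labelling → HpaI cut → CE fluorescence. Bidirectional fit, DMSO baseline.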

[4] = ATG_M_19_CIS: Attagene CIS-FACTORIAL HepG2 Assay for M19 Transcription Factor (Internal Marker) (AID 2282939); conditions: HepG2 Attagene CIS-FACTORIAL M19 internal marker reporter; actives raise or lower the signal
Procedure, shortened: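 HepG2 cells transiently transfected with cis-regulated multiple reporter transcription units were dosed for 24 h; reporter mRNA was quantified by RT-PCR, 6-FAM primer-extension labelling, HpaI digestion and capillary electrophoresis, with bidirectional fitting against DMSO baseline.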

[5] = ATG_Ets_CIS: Attagene CIS-FACTORIAL HepG2 Assay for human Erythroblast Transformation Specific (ETS) (AID 2282941); conditions: HepG2 ETS cis-reporter transcription, actives raise or lower the signal
Procedure, shortened: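 RT-PCR/capillary electrophoresis fluorescence read-out of reporter mRNA; HepG2 transient multi-reporter transfection; 24 h compound exposure; gain or loss of signal fitted bidirectionally relative to DMSO.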

[6] = molecular target: Hepatocyte nuclear factor 3-beta (Homo sapiens) (UniProt Q9Y261); experiment: ATG_FoxA2_CIS: Attagene CIS-FACTORIAL HepG2 Assay for human Forkhead box A2 (FOXA2) (AID 2282942); conditions: HepG2 cis-reporter transcription factor activity, 24 h; actives raise or lower the signal
Sequence of Hepatocyte nuclear factor 3-beta (Homo sapiens) (Q9Y261 whole entry, looked up): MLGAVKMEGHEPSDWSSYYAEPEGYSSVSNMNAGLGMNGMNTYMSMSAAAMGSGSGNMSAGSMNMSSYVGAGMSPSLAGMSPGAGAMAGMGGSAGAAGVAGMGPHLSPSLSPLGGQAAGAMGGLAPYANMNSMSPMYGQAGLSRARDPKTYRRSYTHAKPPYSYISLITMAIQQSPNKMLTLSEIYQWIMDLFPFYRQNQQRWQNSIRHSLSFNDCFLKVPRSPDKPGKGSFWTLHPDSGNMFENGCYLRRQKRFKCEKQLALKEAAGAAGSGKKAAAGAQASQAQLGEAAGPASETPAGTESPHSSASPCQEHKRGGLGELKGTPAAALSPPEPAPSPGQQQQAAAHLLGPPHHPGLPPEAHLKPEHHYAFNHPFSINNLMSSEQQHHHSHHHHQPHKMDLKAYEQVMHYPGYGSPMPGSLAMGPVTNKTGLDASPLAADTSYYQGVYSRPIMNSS
Procedure, shortened: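 Cells: HepG2, transient multiplex reporter transfection. Exposure 24 h. Detection: reporter-specific RT-PCR, fluorescent labelling, restriction digest, capillary electrophoresis. Analysis: bidirectional curve fit, DMSO as negative control.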

[7] = ATG_FoxO_CIS: Attagene CIS-FACTORIAL HepG2 Assay for human Forkhead box O (FoxO) (AID 2282943); conditions: HepG2 Attagene cis-reporter, FoxO element, mRNA; actives raise or lower the signal
Procedure, shortened: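 24 h chemical exposure, HepG2 with transient cis-MRTU transfection. RNA extraction, oligo(dT) RT, reporter-specific PCR, primer-extension labelling, HpaI digestion, CE fragment analysis; bidirectional fit, DMSO baseline.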

[8] = ATG_GATA_CIS: Attagene CIS-FACTORIAL HepG2 Assay for human GATA Binding Protein (AID 2282944); conditions: HepG2 GATA cis-element reporter, Attagene multiplex mRNA; actives raise or lower the signal
Procedure, shortened: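 HepG2 cells transiently transfected with multiplexed cis-element reporter units reflecting endogenous transcription factor activity; reporter mRNA measured after 24 h dosing by RT-PCR, 6-FAM labeling, HpaI digestion and capillary electrophoresis. Bidirectional fitting versus DMSO baseline.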

[9] = ATG_GLI_CIS: Attagene CIS-FACTORIAL HepG2 Assay for human Zinc Finger Protein GLI1 (AID 2282945); conditions: HepG2, Attagene cis-factorial reporter mRNA, GLI element; actives raise or lower the signal
Procedure, shortened: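 HepG2 cells transiently transfected with cis-promoter multiplexed reporter units report endogenous transcription factor activity. After 24 h chemical exposure, reporter mRNA was quantified by RT-PCR, 6-FAM labelling, HpaI digestion and capillary electrophoresis, with bidirectional fitting against DMSO.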

[10] = ATG_GRE_CIS: Attagene CIS-FACTORIAL HepG2 Assay for human Glucocorticoid Response Elements (GRE) (AID 2282947); conditions: HepG2 GRE cis-reporter, Attagene multiplex mRNA; actives raise or lower the signal
Procedure, shortened: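 Cells (HepG2) bearing transfected cis-promoter reporter transcription units were treated with chemical for 24 hours. Reporter mRNA was measured via RT-PCR with capillary electrophoresis, and activity was fitted in both directions relative to DMSO.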

[11] = ATG_ISRE_CIS: Attagene CIS-FACTORIAL HepG2 Assay for human Interferon Regulatory Factor 1 (IRF1) binding to an Interferon-Stimulated Response Element (ISRE) (AID 2282948); conditions: HepG2 ISRE cis-reporter (Attagene), mRNA transcription readout; actives raise or lower the signal
Procedure, shortened: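 Read-out: fluorescent RT-PCR products resolved by capillary electrophoresis, reporting endogenous transcription factor activity via ISRE-driven reporter mRNA in transfected HepG2 cells dosed for 24 h; gain or loss fitted relative to DMSO.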

[12] = ATG_M_06_CIS: Attagene CIS-FACTORIAL HepG2 Assay for M06 Transcription Factor (Internal Marker) (AID 2282950); conditions: HepG2 Attagene CIS-FACTORIAL M06 internal marker reporter; actives raise or lower the signal
Procedure, shortened: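 HepG2 cells transiently transfected with cis-regulated multiple reporter transcription units were exposed to chemical for 24 h; reporter mRNA was quantified by RT-PCR, 6-FAM primer labelling, HpaI digestion and capillary electrophoresis, fitted bidirectionally against DMSO.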

[13] = molecular target: Hypoxia-inducible factor 1-alpha (Homo sapiens) (UniProt Q16665); experiment: ATG_HIF1a_CIS: Attagene CIS-FACTORIAL HepG2 Assay for human Hypoxia Inducible Factor 1 (HIF1A) (AID 2282951); conditions: HepG2 Attagene cis-factorial HIF1a reporter transcription; actives raise or lower the signal
Sequence of Hypoxia-inducible factor 1-alpha (Homo sapiens) (Q16665 whole entry, looked up): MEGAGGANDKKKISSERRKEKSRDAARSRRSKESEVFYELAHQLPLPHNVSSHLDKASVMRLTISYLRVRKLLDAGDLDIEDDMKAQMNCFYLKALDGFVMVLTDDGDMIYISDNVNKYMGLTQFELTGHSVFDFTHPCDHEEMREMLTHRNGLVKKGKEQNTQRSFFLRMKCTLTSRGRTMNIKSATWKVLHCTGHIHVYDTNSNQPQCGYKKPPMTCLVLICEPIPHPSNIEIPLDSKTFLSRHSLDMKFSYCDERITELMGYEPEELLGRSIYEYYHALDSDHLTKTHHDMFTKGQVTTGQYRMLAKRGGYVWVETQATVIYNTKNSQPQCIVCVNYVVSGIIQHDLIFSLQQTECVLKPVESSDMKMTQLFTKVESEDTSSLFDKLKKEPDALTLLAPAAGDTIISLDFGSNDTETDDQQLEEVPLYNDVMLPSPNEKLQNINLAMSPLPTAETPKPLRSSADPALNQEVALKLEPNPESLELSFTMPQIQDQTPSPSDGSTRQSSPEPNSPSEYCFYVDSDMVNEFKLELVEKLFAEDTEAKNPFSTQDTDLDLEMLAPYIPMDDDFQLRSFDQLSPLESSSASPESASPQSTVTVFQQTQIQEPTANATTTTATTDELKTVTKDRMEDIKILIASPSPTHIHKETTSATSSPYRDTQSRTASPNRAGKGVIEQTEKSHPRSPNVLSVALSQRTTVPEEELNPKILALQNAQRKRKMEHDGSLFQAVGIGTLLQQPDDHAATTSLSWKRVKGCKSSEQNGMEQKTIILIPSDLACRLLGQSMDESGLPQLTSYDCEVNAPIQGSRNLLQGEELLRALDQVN
Procedure, shortened: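 HepG2, transient cis-reporter library, 24 h dosing. RNA → RT (oligo dT) → PCR → 6-FAM primer extension → HpaI → CE. Bidirectional curve fit vs DMSO.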

[14] = molecular target: Hepatocyte nuclear factor 6 (Homo sapiens) (UniProt Q9UBC0); experiment: ATG_HNF6_CIS: Attagene CIS-FACTORIAL HepG2 Assay for human Hepatocyte Nuclear Factor 6 (HNF6) (AID 2282952); conditions: HepG2 Attagene cis-factorial HNF6 reporter transcription; actives raise or lower the signal
Sequence of Hepatocyte nuclear factor 6 (Homo sapiens) (Q9UBC0 whole entry, looked up, the tested form may be a part): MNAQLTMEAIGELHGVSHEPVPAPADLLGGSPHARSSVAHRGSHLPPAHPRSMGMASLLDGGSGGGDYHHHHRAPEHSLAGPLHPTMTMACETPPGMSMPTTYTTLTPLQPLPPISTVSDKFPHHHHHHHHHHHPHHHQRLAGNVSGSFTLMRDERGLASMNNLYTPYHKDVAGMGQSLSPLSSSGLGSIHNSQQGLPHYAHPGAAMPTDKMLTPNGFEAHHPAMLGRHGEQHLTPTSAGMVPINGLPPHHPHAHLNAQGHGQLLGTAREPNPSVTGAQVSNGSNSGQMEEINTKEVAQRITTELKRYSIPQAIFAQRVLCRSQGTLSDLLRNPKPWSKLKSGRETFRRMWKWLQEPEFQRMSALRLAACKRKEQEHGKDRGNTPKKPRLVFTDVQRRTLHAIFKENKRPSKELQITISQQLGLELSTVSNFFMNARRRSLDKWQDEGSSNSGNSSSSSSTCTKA
Procedure, shortened: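 Readout: fluorescent reporter-transcript fragments resolved by capillary electrophoresis after RT-PCR, reflecting endogenous factor activity in transfected HepG2. Exposure 24 h. Gain or loss of signal fitted bidirectionally against DMSO.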

[15] = molecular target: Heat shock factor protein 1 (Homo sapiens) (UniProt Q00613); experiment: ATG_HSE_CIS: Attagene CIS-FACTORIAL HepG2 Assay for human Heat Shock Transcription Factor 1 (HSE) (AID 2282953); conditions: HepG2 HSE cis-reporter, Attagene RNA transcription; actives raise or lower the signal
Sequence of Heat shock factor protein 1 (Homo sapiens) (Q00613 whole entry, looked up): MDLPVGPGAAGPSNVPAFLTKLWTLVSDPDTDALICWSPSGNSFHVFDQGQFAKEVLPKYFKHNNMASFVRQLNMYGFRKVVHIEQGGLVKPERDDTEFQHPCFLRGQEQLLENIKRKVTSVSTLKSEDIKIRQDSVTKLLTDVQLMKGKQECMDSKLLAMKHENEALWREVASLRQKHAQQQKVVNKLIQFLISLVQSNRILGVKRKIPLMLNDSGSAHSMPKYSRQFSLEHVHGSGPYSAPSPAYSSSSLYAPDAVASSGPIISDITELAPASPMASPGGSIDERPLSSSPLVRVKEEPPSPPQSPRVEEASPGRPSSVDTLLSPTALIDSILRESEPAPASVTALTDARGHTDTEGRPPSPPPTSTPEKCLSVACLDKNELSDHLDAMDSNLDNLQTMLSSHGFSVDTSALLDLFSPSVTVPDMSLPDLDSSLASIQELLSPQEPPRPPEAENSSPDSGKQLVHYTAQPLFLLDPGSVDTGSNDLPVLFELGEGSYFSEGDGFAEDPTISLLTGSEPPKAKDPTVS
Procedure, shortened: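 HepG2 cells transiently transfected with multiple reporter transcription units under cis-regulatory promoter control, measuring endogenous transcription factor activity. After 24 h chemical exposure, reporter mRNA quantified by RT-PCR, fluorescent labelling, HpaI digestion and capillary electrophoresis; bidirectional fit versus DMSO.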

[16] = ATG_MRE_CIS: Attagene CIS-FACTORIAL HepG2 Assay for human Metal Responsive Element (MRE) (AID 2282954); conditions: HepG2 MRE cis-reporter transcription, Attagene multiplex; actives raise or lower the signal
Procedure, shortened: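 Cells were transfected with cis-promoter reporter transcription units, then dosed for 24 h. RNA was reverse-transcribed, amplified, fluorescently labelled and resolved by capillary electrophoresis, and activity was fitted in both directions relative to DMSO.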

[17] = ATG_PBREM_CIS: Attagene CIS-FACTORIAL HepG2 Assay for human Phenobarbital-responsive Enhancer Module (PBREM) (AID 2282955); conditions: HepG2 PBREM cis-reporter, Attagene multiplexed transcription; actives raise or lower the signal
Procedure, shortened: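 HepG2, transient MRTU transfection, 24 h dosing; RNA → oligo(dT) RT → PCR → 6-FAM extension → HpaI → CE. Bidirectional fit vs DMSO.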

[18] = ATG_M_32_CIS: Attagene CIS-FACTORIAL HepG2 Assay for M32 Transcription Factor (Internal Marker) (AID 2282949); conditions: HepG2 Attagene cis-factorial M32 reporter, mRNA; actives raise or lower the signal;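 further: background control marker of the multiplexed CIS panel rather than a real target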
Procedure, shortened: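 HepG2 human liver cells transiently transfected with cis-promoter-driven multiple reporter transcription units, dosed 24 h. Reporter mRNA quantified by RT-PCR, FAM-labelled primer extension, HpaI digest and capillary electrophoresis; bidirectional fit versus DMSO baseline.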

[19] = molecular target: Bile acid receptor (Homo sapiens) (UniProt Q96RI1); experiment: ATG_IR1_CIS: Attagene CIS-FACTORIAL HepG2 Assay for human Nuclear Receptor Subfamily 1 Group H Member 4 (NR1H4), IR1 submotif (AID 2282946); conditions: IR1 reporter transcription, actives raise or lower the signal
Sequence of Bile acid receptor (Homo sapiens) (Q96RI1 whole entry, looked up): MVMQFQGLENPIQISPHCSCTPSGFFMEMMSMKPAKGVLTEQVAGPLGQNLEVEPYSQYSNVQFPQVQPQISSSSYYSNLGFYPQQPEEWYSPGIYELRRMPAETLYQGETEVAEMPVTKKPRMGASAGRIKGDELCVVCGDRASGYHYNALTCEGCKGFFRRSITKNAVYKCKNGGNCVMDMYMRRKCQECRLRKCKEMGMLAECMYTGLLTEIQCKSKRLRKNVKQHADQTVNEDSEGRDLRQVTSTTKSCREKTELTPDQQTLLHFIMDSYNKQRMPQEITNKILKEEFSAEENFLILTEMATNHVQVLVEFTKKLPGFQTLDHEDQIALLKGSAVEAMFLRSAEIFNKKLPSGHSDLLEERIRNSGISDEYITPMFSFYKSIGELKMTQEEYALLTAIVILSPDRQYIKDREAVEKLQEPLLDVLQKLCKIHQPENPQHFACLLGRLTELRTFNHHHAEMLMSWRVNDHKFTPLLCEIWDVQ
Procedure, shortened: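 Readout: reporter transcript levels by RT-PCR with fluorescent capillary electrophoresis, from HepG2 cells transiently transfected with multiplexed cis-regulated reporters and dosed 24 h. Gain- or loss-of-signal fitted versus DMSO negative control.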

Measured: AC50

CC(C)OCCO
not listed: [18] | [19]
inactive: all other assays above

CC(O)C1CCCCC1 (stereo unspecified)
not listed: [10] | [19]
inactive: all other assays above

CCC(=O)O[C@@H]1C[C@H]2CC[C@]1(C)C2(C)C
not listed: [19]
inactive: all other assays above

CCCCCCCC(=O)OCC(O)CO (stereo unspecified)
not listed: [9] | [19]
inactive: all other assays above

CCCCCCOCCOCCO
not listed: [9] | [10] | [17]
inactive: all other assays above

COC(=O)Nc1ccc(Cl)c(Cl)c1
active: [10] 25.7 µM | [11] 30.7 µM | [16] 49.7 µM
not listed: [7] | [17]
inactive: all other assays above

Clc1cc(Cl)c(-c2c(Cl)c(Cl)cc(Cl)c2Cl)cc1Cl
active: [16] 29.1 µM
not listed: [9] | [17]
inactive: all other assays above

Nc1ccc(N)c2c1C(=O)c1ccccc1C2=O
not listed: [9]
inactive: all other assays above

CC/C=C\CC/C=C/CO
not listed: [10] | [14] | [15] | [19]
inactive: all other assays above

O=P(O)(O)O
not listed: [7] | [17] | [18]
inactive: all other assays above

OC[C@H]1O[C@@H]2O[C@H]3[C@H](O)[C@@H](O)[C@@H](O[C@H]4[C@H](O)[C@@H](O)[C@@H](O[C@H]5[C@H](O)[C@@H](O)[C@@H](O[C@H]6[C@H](O)[C@@H](O)[C@@H](O[C@H]7[C@H](O)[C@@H](O)[C@@H](O[C@H]8[C@H](O)[C@@H](O)[C@@H](O[C@H]9[C@H](O)[C@@H](O)[C@@H](O[C@H]1[C@H](O)[C@H]2O)O[C@@H]9CO)O[C@@H]8CO)O[C@@H]7CO)O[C@@H]6CO)O[C@@H]5CO)O[C@@H]4CO)O[C@@H]3CO
not listed: [10] | [14] | [19]
inactive: all other assays above

CC(C)(C)CC(C)(C)c1ccc(OCCOCC[N+](C)(C)Cc2ccccc2)cc1
active: [1] 12.3 µM | [16] 8.35 µM
not listed: [7] | [17]
inactive: all other assays above

COC(=O)c1ccc(C)cc1C1=NC(C)(C(C)C)C(=O)N1 (stereo unspecified) (tested in a mixture with another compound)
not listed: [9] | [10] | [19]
inactive: all other assays above

CCCCCCOC(=O)C(C)C
not listed: [7] | [10] | [17]
inactive: all other assays above

CCCOC(=O)c1c(Cl)c(Cl)c(Cl)c(Cl)c1C(=O)OCCC
active: [11] 62.1 µM | [16] 162 µM
not listed: [9] | [19]
inactive: all other assays above

C[N+](C)(C)CCCCCC[N+](C)(C)C
not listed: [9] | [10] | [13]
inactive: all other assays above
